Structures can show the parent of a compound that is named as a salt.
What follows are molecules tested on hN + hpA co-culture (H1 iNGN2 human neurons + human primary astrocytes) (assay: presynaptic density (SYNAPSIN1 puncta per MAP2 neurite area), Z-score vs DMSO controls; higher = more presynaptic puncta (synapse-promoting)). Settings: 3 µM; 72 h.
For `Oc1cc(O)cc(/C=C/c2ccc(O)c(O)c2)c1` [Piceatannol], the “presynaptic density (Z-score)” value was -0.0151.
`O=C(NOCC1CC1)c1ccc(F)c(F)c1Nc1ccc(I)cc1Cl` was tested, and the “presynaptic density (Z-score)” value was -0.102.
`CC(C)(C#N)c1cc(Cn2cncn2)cc(C(C)(C)C#N)c1` was tested, and the “presynaptic density (Z-score)” value was -0.628.
In the case of `Cc1cc2c(cc1CC(=O)c1sccc1S(=O)(=O)Nc1onc(C)c1Cl)OCO2` [Sitaxentan sodium], the “presynaptic density (Z-score)” value is reported as -0.569.
With `N#Cc1ccc(C(c2ccc(C#N)cc2)n2cncn2)cc1` the “presynaptic density (Z-score)” value was 0.0621.
For `OC(CC1c2ccccc2-c2cncn21)C1CCCCC1` (centres undefined), the “presynaptic density (Z-score)” value was 0.156.
With `CC(C)NCCCn1c(Sc2cc3c(cc2I)OCO3)nc2c(N)ncnc21` the “presynaptic density (Z-score)” value was -0.039.
In the case of `CCC(=O)NCC[C@@H]1CCc2ccc3c(c21)CCO3`, the “presynaptic density (Z-score)” value is reported as -1.53.
For `COc1cc2nc(N3CCN(C(=O)C4COc5ccccc5O4)CC3)nc(N)c2cc1OC` (centres undefined) [Doxazosin mesylate], the “presynaptic density (Z-score)” value was 0.0192.
`CC1COCCN1c1cc(C2(S(C)(=O)=O)CC2)nc(-c2cccc3[nH]ccc23)n1` (centres undefined) was tested, and the “presynaptic density (Z-score)” value was 0.445.
In the case of `CCCCOc1ccc(C(=O)Nc2ccc(F)cc2F)cc1`, the “presynaptic density (Z-score)” value is reported as 0.219.
In the case of `CNC(=O)c1ccc2cc([C@@]3(O)CCn4cncc43)ccc2c1` [TAK-700 (Orteronel)], the “presynaptic density (Z-score)” value is reported as 0.215.
For `CCc1c2c(nc3ccc(OC(=O)N4CCC(N5CCCCC5)CC4)cc13)-c1cc3c(c(=O)n1C2)COC(=O)C3(O)CC` (centres undefined) [Irinotecan HCl Trihydrate_Selleck], the “presynaptic density (Z-score)” value was -0.772.
In the case of `COc1cccc2c1C(=O)c1c(O)c3c(c(O)c1C2=O)C[C@@](O)(C(C)=O)C[C@@H]3O[C@H]1C[C@H](N)[C@H](O)[C@H](C)O1` [Daunorubicin HCl], the “presynaptic density (Z-score)” value is reported as 0.0215.
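Further: immunostained co-cultures imaged by high-content microscopy, Z-score per plate against mean and SD of 0.1% DMSO wells, compounds added on differentiation day 18, analysed day 21.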
